# High-throughput results as filed in PubChem BioAssay.
# Only some compounds are listed: those with a hit (about 7% of all), similar ones and a draw of the others.
# ATXN2 expr inh – inhibitors of ATXN2 expression. Potency, µM (highest dose often 57 µM), without a hit: at the highest dose activity change, negative = inhibition, most hits filed as inhibitors. HEK-293 ATXN2-luciferase reporter, luminescence, 24 h. 360,000 compounds, 0.72% hits. AID 1745845; further: potency means the concentration at half of the fitted maximal effect; on the % scale 0 is the no-effect control and ±100 the full control effect; nearly all actives have a fitted effect of over 55% in size
#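 ATXN2-luciferase reporter cells (luciferase flanked by upstream and downstream ATXN2 gene portions) were treated 24 h at 37 °C with compounds at up to 57 uM. SteadyGlo luminescence gave expression; GF-AFC fluorescence gave viability.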
# a7 integrin act – activates integrin-mediated alleviation for muscular dystrophy. alpha7betagal myoblasts, beta-gal FDG fluorescence, 48 h. Potency, µM (titrated, usually from 38.3 µM), inactives show at the highest dose activation, hits mostly activators. 350,000 compounds, 0.064% hits. AID 624291;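 further: potency means the concentration at half of the fitted maximal effect; 100% = response of the positive control SU9516; nearly all actives have a fitted effect of over 60% in size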
#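 Alpha7betagal+/- myoblasts (passage 13) were plated 16-24 hr, then exposed to compounds (1:260 dilution of DMSO stock) for 48 hours at 37C. After MPER lysis, β-galactosidase reporter activity was read as FDG fluorescence (ex 480/em 540) after 30 minutes.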
# DRD3 antagonist – antagonists of human D3 dopamine receptor. P35462. D3R cells, DiscoveRx beta-arrestin luminescence, antagonist mode; active compounds read low. max response, negative = inhibition, %. 360,000 compounds, 2.5% hits; in the data active means max response below about -50%; inconclusive means no clear call, values can overlap the other calls; further: on the % scale 0 is the no-effect control and ±100 the full control effect
# Target sequence (P35462 whole entry, looked up): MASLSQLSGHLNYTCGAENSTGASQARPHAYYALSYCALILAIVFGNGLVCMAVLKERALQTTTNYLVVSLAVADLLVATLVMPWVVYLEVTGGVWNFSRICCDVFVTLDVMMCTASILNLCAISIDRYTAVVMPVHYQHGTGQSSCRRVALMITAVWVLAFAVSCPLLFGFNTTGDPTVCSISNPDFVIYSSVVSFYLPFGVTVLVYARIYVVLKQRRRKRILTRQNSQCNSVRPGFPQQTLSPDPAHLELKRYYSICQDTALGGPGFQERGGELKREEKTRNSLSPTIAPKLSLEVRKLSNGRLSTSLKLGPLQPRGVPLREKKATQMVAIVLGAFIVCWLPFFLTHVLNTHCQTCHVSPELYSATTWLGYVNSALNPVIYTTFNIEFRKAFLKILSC
#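 Cells plated overnight at 1500 cells/well, then exposed to library compounds with dopamine controls for 90 minutes at 37 degrees C. DiscoveRx reagent added for 30–60 minutes at room temperature; luminescence read, quantitative HTS format.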
# D3 ag – agonists of human D3 dopamine receptor | D3R DiscoveRx beta-arrestin cells, luminescence, 90 min | max activation, % | 410,000 compounds, 0.58% hits | AID 652048; in the data active means max activation above about 30%; further: 0% is about no effect
#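 Agonist mode: compounds and dopamine controls were applied to plated cells for 90 min at 37 degrees C after an overnight attachment at 1500 cells/well. Luminescent read-out followed 30 - 60 minutes at room temperature with DiscoveRx detection reagent.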
# IL1B secr inh – inhibitors of inflammasome signaling (IL-1 beta secretion). THP-1 LPS/ATP IL-1B secretion, AlphaLISA, 16 h; active compounds read low. AID 743279. 360,000 compounds, 4.7% hits. activity change, % at 57.5 µM; in the data active means activity change below about -50%; inconclusive means mostly about -30% to -49%; further: on the % scale 0 is the no-effect control and ±100 the full control effect
#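 Secreted IL-1B measured by AlphaLISA bead assay after 16 h compound exposure of THP-1 cells; compounds (final up to 57.5 uM) added 1 h before LPS (250 ng/mL) and ATP (1.25 mM) stimulation; lower signal means less secretion.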
# ATXN viability – viability counter-screen for ATXN expression inhibitors | AID 651635 | 400,000 compounds, 0.49% hits | Potency, µM (top dose mostly 56.7 µM), most hits filed as cytotoxic | S2 cells (HEK-293 line with an ATXN2-luciferase reporter) viability, CellTiter-Fluor protease fluorescence, 24 h; further: potency means the concentration at half of the fitted maximal effect; nearly all actives have a fitted effect of over 40% in size
# Starred values were filed as active, the others as inactive; i = inactive; ? = inconclusive; . = no result shown. Unless noted, the call rests on the fitted dose curve; in most records, active means well fitted curve in the direction sought with a large enough effect; inconclusive means small, poorly fitted or top-dose-only effect, or another doubt; inactive means no such curve, though single readings can be large; an effect the other way counts as inactive or inconclusive.
SMILES,ATXN2 expr inh,a7 integrin act,DRD3 antagonist,D3 ag,IL1B secr inh,ATXN viability
CC1C/C(=C/c2ccccn2)C(=O)/C(=C/c2ccccn2)C1 (stereo not given),?,-38%,-60*,-22,-54*,.
Cc1c(Cc2ccccc2)c(=O)oc2c(C)c(OCC(=O)NCC3CCC(C(=O)O)CC3)ccc12 (stereo not given),-4%,-15%,-7,-19,14,i
Cn1c(SCC(=O)NCC2CCCO2)ncc(C(=O)Nc2ccccc2)c1=O (stereo not given),-26%,-1%,?,-4,-74*,?
COc1ccc(C(=O)Nc2ccc(N3CCN(C)CC3)cc2)cc1OC,22%,0%,-28,-18,-81*,i
Cc1ccc(/C=N/NC(=O)c2ccccc2OCc2cccc(Br)c2)o1,?,?,20,4,-99*,?
O=C(c1ccco1)N1CCN(Cc2cccc(F)c2)CC1,-9%,-7%,-30,36*,?,i
Cc1cc(Br)cn2c(Cc3ccccc3)c(-c3ccc(Cl)cc3)nc12,18%,.,-19,-6,69,i
COc1ccc(OCCCN(C)Cc2ccccc2)cc1,-17%,28%,0,-17,-6,i
O=c1c2ccccc2sn1-c1ccccc1F,?,-67%,?,-14,-107*,20µM*
CC(C)(C)c1ccc(OCC(O)CN2CCN(C(=O)c3ccccc3)CC2)cc1 (stereo not given),.,-17%,13,-11,-6,?
COC(=O)[C@@]1(Cc2ccc(OC)cc2)[C@@H]2C(=CC(=O)[C@H]2CC(=O)C(=O)N2CCCC2)CN1C(=O)c1ccccc1,?,14%,0,-7,-76*,28µM*
Cn1cc(CN2CCCC(C(=O)Nc3ccc(-c4cccc(F)c4)cc3)C2)cn1 (stereo not given),.,-46%,0,-7,-11,32µM*
COc1ccc(/C=C2\SC(=O)N(CCNC(=O)CCS(=O)(=O)c3ccc(C)cc3)C2=O)cc1,83%,13%,5,5,-12,i
FC(F)(F)c1cc(-c2cccs2)nc(N2CCOCC2)n1,12%,26%,-58*,5,10,i
CCOC(=O)c1cc2c(ccn2C)n1CC(=O)N1CCCC(C)C1 (stereo not given),-6%,5%,-9,0,-8,?
CCC1CCc2sc(C(=O)NCc3ccccn3)cc2C1 (stereo not given),-8%,-34%,-8,-1,-11,?
Cn1cc(Cl)c(C(=O)N2CCN(c3ncccn3)CC2)n1,5%,-22%,6,0,4,i
COCCNC(=S)N(CCc1c(C)[nH]c2ccc(F)cc12)Cc1ccc(C)cc1,?,-19%,-6,-3,-73*,?
CCCc1c(C(=O)N/N=C(\C)c2ccccn2)nnn1-c1nonc1N,.,-18%,-85*,-13,98,i
O=C(Cn1c(=O)c2cccn2c2cccnc21)NCCCN1CCN(c2ccc(F)cc2)CC1,-14%,?,-118*,-25,-16,i
CC(C)NC(=O)CSc1nnc(C2CC2)n1-c1ccccc1,2%,0%,-51*,4,15,i
O=C(O)c1cccc2c1C(=O)N(c1ccccc1)C2,-24%,7%,-6,-10,0,i
O=C(O)c1ccccc1C(=O)N1CCN(Cc2ccc3c(c2)OCO3)CC1,4%,-39%,-2,-2,29,i
CCn1ncc(/C=C/C(=O)Nc2c(C)nn(CC)c2C)c1C,-4%,4%,23,3,0,i
Cc1ccc(C)c(NC(=O)c2nc(S(=O)(=O)Cc3ccc(F)cc3)ncc2Cl)c1,.,.,.,-29,.,.
SMILES,ATXN2 expr inh,a7 integrin act,DRD3 antagonist,D3 ag,IL1B secr inh,ATXN viability
FC(F)(F)c1ccc(N2CCOCC2)c(Nc2nc3ccccc3n3cnnc23)c1,-34%,-24%,-26,6,-61*,i
CN(C(=O)COC(=O)c1ccccc1OCc1ccc(Cl)cc1)c1c(N)n(Cc2ccccc2)c(=O)[nH]c1=O,-8%,-10%,12,10,22,i
O=C(c1ccc(CS(=O)Cc2ccc(Cl)cc2)o1)N1CCN(c2cccc(Cl)c2)CC1 (stereo not given),-30%,-10%,23,0,-83*,i
c1ccc(-c2ccc(CNC3CC3)cc2)cc1,0%,27%,-14,-17,-87*,i
CC[C@@]12C(=O)N(c3cccc(Br)c3)C(=O)N1[C@H](c1ccc(Cl)cc1)[C@@H]1C(=O)N(C3CCCCC3)C(=O)[C@@H]12,-3%,-4%,38,1,?,?
Nc1ncnc(Sc2ccccc2)c1[N+](=O)[O-],28%,-11%,-8,3,-103*,i
COC(=O)c1cc(CSC(=N)N)ccc1OCCC(C)C,-20%,-80%,-14,-6,-85*,?
CCOc1ccc(NC(=O)c2cc(S(=O)(=O)NC3CCCCCC3)ccc2F)cc1,.,.,.,2,.,.
COc1cccc(C(=O)NCCS(=O)(=O)NCc2ccc(Cl)cc2)c1,-15%,6%,-5,-18,-4,i
Cc1[nH]c2c(C)cccc2c1CCNC(=O)c1ccc2c(c1[N+](=O)[O-])C(=O)c1ccccc1C2=O,-12%,-17%,-56*,0,-109*,?
COc1ccc(C)cc1NC(=O)C1CCCN(S(=O)(=O)c2ccc3c(c2)oc(=O)n3C)C1 (stereo not given),-17%,.,.,3,.,?
COc1ccccc1C/C(N)=N/OC(=O)/C=C/c1ccccc1,.,1%,-3,3,-56*,i
COc1ccc(C(=O)O)cc1S(=O)(=O)N1CCN(c2ccccn2)CC1,5%,8%,3,-1,8,i
Cn1nnnc1Sc1ncnc2scc(-c3ccc(C(F)(F)F)cc3)c12,4µM*,.,.,.,.,11µM*
Cc1c(C(=O)NCCC2=CCCCC2)cccc1[N+](=O)[O-],36%,-19%,0,5,-7,i
S=c1[nH]nc(C2CCCCC2)n1/N=C/c1cccc(Cl)c1Cl,-8%,?,-22,-12,-61*,?
O=C(CCCC(=O)NCc1ccc(F)cc1)NCc1ccc(F)cc1,16%,3%,16,9,19,i
Cc1nn(-c2ccccc2)c2c1C(c1ccncc1)C(C#N)=C(N)O2 (stereo not given),?,-10%,38,-14,20,i
CC(C)C[C@H]1CNC(=S)N1CC1CCCN1C[C@H](Cc1ccc(O)cc1)N1C[C@H](Cc2ccccc2)N(CC2CCCCCC2)C1=S (stereo not given in full),-12%,-25%,-16,-6,-28,i
